Laboratory results as given in the supplement of paper PMC6555819.

What was measured:
Test in all cases: PBM binding z-score (relative to random genomic background probes); higher = stronger binding; sequences stand for … in GC…GCGATTGACAGCGTAGAATGAAGG
[1] = system: LXRa:RXRa (NR concentration 270 nM, RXRa partner concentration 90 nM)
Outline: (§1)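 Ligand-free nuclear receptor dimers were applied to custom Agilent 4×180K protein-binding microarrays whose double-stranded probes carried direct-repeat seeds, single-nucleotide variants, half-site ablations and random human genomic background sequences in 34-nt variable regions. Incubation lasted 1 h. Binding z-scores were computed against the random background probes from regression-normalized fluorescence.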

[2] = system: LXRa homodimer (NR concentration 270 nM)
Outline: as §1

[3] = system: LXRb homodimer (NR concentration 270 nM)
Outline: as §1

[4] = system: PPARa:RXRa (NR concentration 270 nM, RXRa partner concentration 90 nM)
Outline: as §1

[5] = system: PPARg:RXRa (NR concentration 180 nM, RXRa partner concentration 90 nM)
Outline: as §1

[6] = system: PPARg:RXRa 270nM:90nM, anti-RXR (NR concentration 270 nM, RXRa partner concentration 90 nM)
Outline: as §1

[7] = system: PPARg:RXRa 30nM:10nM, anti-RXR (NR concentration 30 nM, RXRa partner concentration 10 nM)
Outline: as §1

[8] = system: PPARg:RXRa 90nM:30nM, anti-RXR (NR concentration 90 nM, RXRa partner concentration 30 nM)
Outline: as §1

[9] = system: PPARg:RXRa DBDmut IVT, anti-RXR (DBD mutation: RXRa K156A/R161A, NR concentration 270 nM, RXRa partner concentration 90 nM)
Outline: as §1

[10] = system: PPARg:RXRa IVT, anti-PPARg (NR concentration 270 nM, RXRa partner concentration 90 nM)
Outline: as §1

[11] = system: PPARg DBDmut:RXRa IVT, anti-PPARg (DBD mutation: PPARg1 K132A/R137A, NR concentration 270 nM, RXRa partner concentration 90 nM)
Outline: as §1

[12] = system: PPARg DBDmut IVT, anti-PPARg (DBD mutation: PPARg1 K132A/R137A, NR concentration 270 nM)
Outline: as §1

[13] = system: PPARg homodimer (NR concentration 180 nM)
Outline: as §1

[14] = system: PXR:RXRa (NR concentration 270 nM, RXRa partner concentration 90 nM)
Outline: as §1

[15] = system: PXR homodimer (NR concentration 270 nM)
Outline: as §1

[16] = system: RARa:RXR (NR concentration 270 nM, RXRa partner concentration 90 nM)
Outline: as §1

[17] = system: RARa homodimer (NR concentration 270 nM)
Outline: as §1

[18] = system: RARb:RXRa (NR concentration 270 nM, RXRa partner concentration 90 nM)
Outline: as §1

[19] = system: RARb homodimer (NR concentration 270 nM)
Outline: as §1

[20] = system: FXR:RXRa (NR concentration 270 nM, RXRa partner concentration 90 nM)
Outline: as §1

Sequence	PBM binding z-score [1]	PBM binding z-score [2]	PBM binding z-score [3]	PBM binding z-score [4]	PBM binding z-score [5]	PBM binding z-score [6]	PBM binding z-score [7]	PBM binding z-score [8]	PBM binding z-score [9]	PBM binding z-score [10]	PBM binding z-score [11]	PBM binding z-score [12]	PBM binding z-score [13]	PBM binding z-score [14]	PBM binding z-score [15]	PBM binding z-score [16]	PBM binding z-score [17]	PBM binding z-score [18]	PBM binding z-score [19]	PBM binding z-score [20]
CGAACTAGGTCACCCAGGACAGTGAATACATTGA	2.03	0.478	-0.274	4.82	8.33	6.66	4.23	6.12	8.48	8.55	3.12	2.38	2.12	1.88	1.13	2.54	1.21	4.25	3.34	–
CCTACTGGGTCACGAAAGGTCATTGATTCAGTGA	–	6.45	0.81	–	9.12	7.71	5.23	6.95	7.12	8.65	1.64	2.22	4.41	–	2.09	–	2.35	–	5.9	6.45
ATATGTAGGTTATCTGGGGTCATTCAGACTAGGC	–	8.86	2.41	–	6.31	5.84	3.28	5.32	7.21	6.58	2.87	2.04	3.42	–	6.37	5.95	1.76	3.16	3.97	6.16
TTACCAAGGTGAAAGGTCGTTGCTGCACGCCTTG	3.07	0.401	-0.185	5.33	8.98	7.85	8.63	8.9	2.97	5.07	0.655	0.268	1.88	3.88	0.364	5.58	-0.419	3.14	2.59	–
GCTAGTTGGTCAGTAAAAGGTGACACACCGGTCG	–	-0.18	-0.568	–	0.834	1.59	-0.104	1.02	0.643	1.63	-1.22	-1.06	0.86	0.431	-0.523	1.07	0.0812	1.83	2.45	0.000592
CAAACTAGGTCAAAAGGTCAAAGTCCGCTTCCCG	–	6.17	2.63	–	10.2	8.73	7.62	9.1	8.5	8.17	1.83	1.09	7.65	6.71	2.96	–	5.47	–	6.38	7.44
GATACAGGGTCGGCTAGAGGCCAGAGTATGGAAA	0.191	-0.632	-1.28	1.36	0.561	0.616	-0.167	0.215	-0.804	-0.134	-0.784	-0.716	0.88	0.712	-0.222	1.39	-0.471	1.56	1.32	–
ATATGTAGGTTAACTGGGGTCATTCAGACTAGGC	–	5.57	1.43	–	7.58	6.61	4.49	6.42	7.59	7.34	1.81	2.42	1.95	–	5.25	5.93	1.61	3.55	4.28	5.59
CCTACTGGGTCAAAGGTCATTGATTCCAATGCTC	–	5.27	1.18	–	–	11.2	12.3	13	7.6	8.67	3.67	3.47	7.2	–	3.3	–	2.65	–	5.06	7.5
CGAACTAGGTCGAGGACAGTGAATCTCCGCACGC	-0.0944	-0.716	-0.651	1.75	2.03	1.98	0.0747	1.23	5.71	5	0.082	-0.0951	-0.11	-0.012	-0.207	0.419	-0.18	1.64	1.18	–
TCTAGTCGGTCAAAGGTCACACACTCGAAATGCG	–	5.28	2.21	–	–	10.2	11.1	11.4	5.17	6.92	1.34	1.59	5.59	6.26	1.5	–	2.61	5.34	5.22	6.97
TGTCAATGTTCAAAGGTAACGTAAGTATCCACAC	–	-0.216	0.283	–	2.34	3.47	1.61	3.32	-0.214	1.8	1.27	0.82	0.516	–	-0.115	0.48	-0.4	1.09	0.732	0.202
CTCGAAAGGTCGTGCTCAGATGAGTATACCAAAC	–	0.0537	0.486	–	2.71	3.42	0.769	2.09	0.422	1.25	0.625	1.37	1.3	2.96	0.152	–	0.441	3.79	2.15	5.4
ACTTAAGGGTCAACGAGGTTATAGCACGCGTATA	6.42	1.86	1.21	6.46	7.09	6.95	3.18	5.51	3.78	4.06	2.52	3.33	4.43	6.26	6	6.74	2.01	5.29	4.31	–
CCTGCGAGGTCATGGTCAGCTAATCTACAGTATG	5.55	1.41	0.772	5.87	5.93	5.94	2.34	4.57	3.79	4.21	2.09	1.64	4.94	5.39	1.06	5.88	1.08	5.01	4.02	–
